Test [1] concerns Plasmodium falciparum Sir2 (PF13_0152, Sir2A). The experiment in a line: Plasmodium falciparum Sir2A binding compounds – biochemical, small-molecule microarray, 635 nm fluorescence, primary screen (AID 1098).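 Further: score merges spot fluorescence intensity with its signal-to-noise ratio.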 To be noted: fluorescence 635 nm, higher = more signal.
A short description of test [2]: probe aDKK1 binding to arrayed compounds – biochemical, biotinylated probe, 635/667 nm fluorescence, primary screen (AID 1099).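 Further: score merges 667nm spot fluorescence with signal to noise across triplicate slides.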 To be noted: small-molecule microarray, higher = more signal.
Test [3] can be described thus: probe aCHRDL2 binding to arrayed compounds – biochemical, biotinylated probe, 635/667 nm fluorescence, primary screen (AID 1100). To be noted: small-molecule microarray, higher = more signal.
A short description of test [4]: change in splice reporter luminescence, either direction, cell-based, HEK293, spliceosome inhibition project, primary screen (AID 1101).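 Further: HEK293 cells carrying a splicing-competent luciferase reporter gene; test concentration not given here.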 To be noted: HEK293 splicing luciferase reporter, 24 h, higher = more signal, called active from +8 up or from −8 down. (A reporter such as luciferase makes a cellular process visible.)
Test [5] addresses Fibroblast growth factor 10 (Homo sapiens) (UniProt O15520). Description: compounds binding fibroblast growth factor 10 – biochemical, small-molecule microarray, 635 nm fluorescence, primary screen (AID 1102). To be noted: FGF10 binding, fluorescence 635 nm, higher = more signal.
Test [6] concerns glycogen synthase kinase-3 (GSK3A per assay name; protocol says GSK3B). Description: compounds binding glycogen synthase kinase-3 – biochemical, small-molecule microarray, 635 nm fluorescence, GSK3A, primary screen (AID 1103). Further: the record names both GSK3A and GSK3B. To be noted: fluorescence 635 nm, higher = more signal.
Test [7] deals with Epidermal growth factor receptor (Homo sapiens) (UniProt P00533). The experiment in a line: compounds binding epidermal growth factor receptor – biochemical, small-molecule microarray, 635 nm fluorescence, primary screen (AID 1104).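 Further: score merges 667 nm emission intensity with spot signal to noise over triplicate slides.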 To be noted: EGFR binding, higher = more signal.
Epidermal growth factor receptor (Homo sapiens), sequence (P00533 whole entry, looked up): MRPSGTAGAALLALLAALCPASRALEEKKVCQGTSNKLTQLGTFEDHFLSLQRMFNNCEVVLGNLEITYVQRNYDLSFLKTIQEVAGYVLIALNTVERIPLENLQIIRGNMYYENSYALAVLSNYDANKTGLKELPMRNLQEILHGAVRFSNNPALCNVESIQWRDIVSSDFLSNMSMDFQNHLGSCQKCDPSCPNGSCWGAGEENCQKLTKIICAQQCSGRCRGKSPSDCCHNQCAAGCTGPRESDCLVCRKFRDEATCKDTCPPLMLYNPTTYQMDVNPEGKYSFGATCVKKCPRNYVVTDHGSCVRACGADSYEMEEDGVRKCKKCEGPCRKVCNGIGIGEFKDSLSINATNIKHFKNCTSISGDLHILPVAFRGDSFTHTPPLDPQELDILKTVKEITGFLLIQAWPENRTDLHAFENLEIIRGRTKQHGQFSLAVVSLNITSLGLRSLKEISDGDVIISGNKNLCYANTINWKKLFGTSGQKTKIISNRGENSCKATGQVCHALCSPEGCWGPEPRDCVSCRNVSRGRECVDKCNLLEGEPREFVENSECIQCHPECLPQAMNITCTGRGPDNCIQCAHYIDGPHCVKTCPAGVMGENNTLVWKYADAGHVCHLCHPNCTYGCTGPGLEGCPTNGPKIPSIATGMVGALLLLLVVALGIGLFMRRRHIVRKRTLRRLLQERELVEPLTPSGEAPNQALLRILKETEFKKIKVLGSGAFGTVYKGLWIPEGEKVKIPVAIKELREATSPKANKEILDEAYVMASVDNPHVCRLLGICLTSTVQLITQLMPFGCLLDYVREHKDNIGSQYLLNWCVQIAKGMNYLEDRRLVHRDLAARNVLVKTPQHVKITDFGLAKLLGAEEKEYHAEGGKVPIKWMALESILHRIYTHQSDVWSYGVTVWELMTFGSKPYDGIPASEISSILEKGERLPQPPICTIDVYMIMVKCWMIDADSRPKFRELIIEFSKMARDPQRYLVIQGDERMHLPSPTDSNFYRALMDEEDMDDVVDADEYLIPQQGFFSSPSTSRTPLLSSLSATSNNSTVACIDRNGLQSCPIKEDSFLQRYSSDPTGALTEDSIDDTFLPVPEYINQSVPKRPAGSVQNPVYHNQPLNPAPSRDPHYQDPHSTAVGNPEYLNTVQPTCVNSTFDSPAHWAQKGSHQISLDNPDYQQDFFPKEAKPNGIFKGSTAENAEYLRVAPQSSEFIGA
For test [8], the target named is Follistatin-related protein 3 (Homo sapiens) (UniProt O95633). The experiment in a line: compounds binding follistatin-related protein 3 – biochemical, small-molecule microarray, 635 nm fluorescence, primary screen (AID 1105).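 Further: score merges emission near 667 nm and signal to noise per printed spot across three slides.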 To be noted: FSTL3 binding, higher = more signal.
Follistatin-related protein 3 (Homo sapiens), sequence (O95633 whole entry, looked up): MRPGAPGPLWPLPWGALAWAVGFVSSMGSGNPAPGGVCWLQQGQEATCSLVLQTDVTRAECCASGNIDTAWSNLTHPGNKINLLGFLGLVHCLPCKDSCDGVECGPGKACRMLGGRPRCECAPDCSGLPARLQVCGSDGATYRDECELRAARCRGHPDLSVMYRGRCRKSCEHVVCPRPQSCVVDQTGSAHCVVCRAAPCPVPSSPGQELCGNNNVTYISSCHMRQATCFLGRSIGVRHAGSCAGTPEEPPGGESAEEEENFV
Test [9] concerns the target Dickkopf-related protein 1 (Homo sapiens) (UniProt O94907). The experiment in a line: small molecules binding DKK1 protein – biochemical, small-molecule microarray, 635 nm fluorescence scan, primary screen (AID 1106).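 Further: score merges emission near 667 nm with signal to noise over three replicate slides.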 To be noted: higher = more signal.
The test system of test [10] is Inhibin beta A chain (activin A). Description: small molecules binding activin A – biochemical, small-molecule microarray, 635 nm fluorescence scan, primary screen (AID 1107).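 Further: mouse activin A protein probed at 4.33 µg/mL on printed slides; score merges bound-protein fluorescence near 667 nm with spot signal-to-noise.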 To be noted: INHBA, higher = more signal.
Test [11] concerns Human papillomavirus type 1a protein E7 (residues 44-93). Description: small molecules binding HPV E7 44-93 – biochemical, small-molecule microarray, residues 44-93, 635 nm fluorescence, primary screen (AID 1108).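 Further: E7 fragment applied at 1 µg/mL in TBST for 1 h at 4 C; score combines spot fluorescence with its signal to noise ratio.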 To be noted: fluorescence 635 nm, higher = more signal.
Test [12] in a line: hepatitis C replication reporter changes, two-sided – Huh7 cells, luciferase reporter, HCV replication inhibitor project, primary screen (AID 1109).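 Further: huh7 hepatoma cells harbouring a luciferase neomycin HCV replicon reporter; luciferase luminescence as measure of HCV replicon replication; test concentration not given here.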 To be noted: Huh7 HCV replicon luciferase reporter, 48 h; higher = more signal.
The target of test [13] is Left-right determination factor 2 (Homo sapiens) (UniProt O00292). The experiment in a line: small molecules binding LEFTY2 protein – biochemical, small-molecule microarray, 635 nm fluorescence scan, primary screen (AID 1110). To be noted: higher = more signal.
Left-right determination factor 2 (Homo sapiens), sequence (O00292 whole entry, looked up): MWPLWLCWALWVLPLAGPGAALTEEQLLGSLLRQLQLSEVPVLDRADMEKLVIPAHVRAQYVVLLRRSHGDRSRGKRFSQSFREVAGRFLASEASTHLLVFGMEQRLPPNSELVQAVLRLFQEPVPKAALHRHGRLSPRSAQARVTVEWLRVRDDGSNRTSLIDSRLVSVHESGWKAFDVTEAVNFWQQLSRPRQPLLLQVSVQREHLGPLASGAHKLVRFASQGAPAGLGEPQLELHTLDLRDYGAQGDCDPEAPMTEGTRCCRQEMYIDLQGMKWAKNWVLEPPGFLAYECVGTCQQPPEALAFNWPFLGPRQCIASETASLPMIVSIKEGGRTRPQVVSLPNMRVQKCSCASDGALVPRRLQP
The target of test [14] is Calmodulin-1 (Homo sapiens) (UniProt P0DP23). The experiment in a line: small molecules binding calmodulin-1 with EGTA – biochemical, small-molecule microarray, Cy5-labelled CALM1, profiling panel (AID 1111).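 Further: labelled calmodulin applied in Tris saline Tween buffer holding calcium plus EGTA and DTT.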 To be noted: Cy5-CALM1 binding fluorescence, higher = more signal.
Test [15] shares this target. The experiment in a line: small molecules binding Ca-loaded calmodulin-1 – biochemical, small-molecule microarray, Cy5-labelled CALM1, plus calcium, artefact control for SMM control-protein annotation, profiling panel (AID 1112).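 Further: score merges spot fluorescence with signal to noise from triplicate slides.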 To be noted: Cy5-CALM1 binding fluorescence, higher = more signal.
A short description of test [16]: probe aWnt5a binding to arrayed compounds – biochemical, biotinylated probe, 635/667 nm fluorescence, primary screen (AID 1113).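 Further: score merges 667 nm fluorescence intensity with signal-to-noise per printed feature.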 To be noted: small-molecule microarray, higher = more signal.
Test [17] in a line: probe aShh binding to arrayed compounds – biochemical, biotinylated probe, 635/667 nm fluorescence, primary screen (AID 1114).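 Further: probe is biotin-labelled aShh protein from a stem cell growth factor screen; measures binding of labelled protein to compounds printed on the slide; score merges feature fluorescence at 667 nm with signal-to-noise.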 To be noted: small-molecule microarray, higher = more signal.
The nature of test [18]: probe aNog binding to arrayed compounds – biochemical, biotinylated probe, 635/667 nm fluorescence, primary screen (AID 1115).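 Further: probe is biotinylated aNog protein used at 0.15 µg/mL for 1 h at 4 C; z-score combines 667 nm fluorescence of each spot with its signal to noise.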 To be noted: small-molecule microarray, higher = more signal.
For test [19], the target named is Torsin-1A-interacting protein 1 (Homo sapiens) (UniProt Q5JTV8). The experiment in a line: compound microarray binding of lysate hLAP1 – cell lysate, small-molecule microarray, COS7 lysate, 635/667 nm fluorescence, primary screen (AID 1116). To be noted: 635 nm fluorescence, higher = more signal.
Torsin-1A-interacting protein 1 (Homo sapiens), sequence (Q5JTV8 whole entry, looked up): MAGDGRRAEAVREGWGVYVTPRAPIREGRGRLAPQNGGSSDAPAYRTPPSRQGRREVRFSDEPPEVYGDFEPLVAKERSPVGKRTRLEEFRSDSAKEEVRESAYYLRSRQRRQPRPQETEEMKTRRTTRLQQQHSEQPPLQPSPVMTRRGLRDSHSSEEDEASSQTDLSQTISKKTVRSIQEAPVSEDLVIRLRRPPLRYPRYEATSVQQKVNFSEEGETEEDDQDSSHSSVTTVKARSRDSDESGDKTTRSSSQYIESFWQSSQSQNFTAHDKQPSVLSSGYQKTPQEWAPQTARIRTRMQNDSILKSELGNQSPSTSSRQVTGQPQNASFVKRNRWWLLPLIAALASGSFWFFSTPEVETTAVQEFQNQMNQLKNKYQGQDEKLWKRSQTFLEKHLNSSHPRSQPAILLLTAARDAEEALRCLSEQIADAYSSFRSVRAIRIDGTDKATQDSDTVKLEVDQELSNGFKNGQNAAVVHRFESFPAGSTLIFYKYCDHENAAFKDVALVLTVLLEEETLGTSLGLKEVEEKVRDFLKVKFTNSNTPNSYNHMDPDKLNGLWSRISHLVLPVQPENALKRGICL
Test [20] deals with Alpha-bungarotoxin (Bungarus multicinctus) (UniProt P60615). Description: compounds binding labelled alpha-BTX control protein – biochemical, small-molecule microarray, Alexa647 label, 635/667 nm fluorescence, artefact control for SMM control protein annotation, profiling panel (AID 1117). To be noted: alpha-BTX-A647 binding fluorescence, higher = more signal.
Alpha-bungarotoxin (Bungarus multicinctus), sequence (P60615 whole entry, looked up): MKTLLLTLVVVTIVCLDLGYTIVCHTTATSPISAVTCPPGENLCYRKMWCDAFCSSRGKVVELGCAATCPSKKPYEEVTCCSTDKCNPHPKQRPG

The structures appear in SMILES notation. Active and inactive are the calls of the source.

This passage reports composite z-score and z-score results from PubChem BioAssay.

Fibroblast growth factor 10 (Homo sapiens), sequence (O15520 whole entry, looked up): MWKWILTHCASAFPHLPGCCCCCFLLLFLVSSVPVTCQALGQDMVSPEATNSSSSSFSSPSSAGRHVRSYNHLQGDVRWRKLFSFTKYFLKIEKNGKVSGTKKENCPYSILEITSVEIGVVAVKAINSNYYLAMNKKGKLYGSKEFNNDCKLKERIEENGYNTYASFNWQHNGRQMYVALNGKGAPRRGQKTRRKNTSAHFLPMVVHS
Dickkopf-related protein 1 (Homo sapiens), sequence (O94907 whole entry, looked up): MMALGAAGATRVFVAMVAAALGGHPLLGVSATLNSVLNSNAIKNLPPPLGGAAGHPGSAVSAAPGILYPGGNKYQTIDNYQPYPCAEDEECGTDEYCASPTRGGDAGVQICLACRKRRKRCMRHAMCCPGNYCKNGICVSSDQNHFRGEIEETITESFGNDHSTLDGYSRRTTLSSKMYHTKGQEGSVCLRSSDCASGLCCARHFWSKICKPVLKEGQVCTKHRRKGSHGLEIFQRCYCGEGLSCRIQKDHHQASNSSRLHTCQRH

Take `C=C(COC)/C(=C/C[C@@H](OC(=O)c1ccncc1)c1ccccc1OCCO)c1cc(C(=O)OC)ccc1OC`: the composite z-score in test [1] is -0.979; in test [2], -0.0241; in test [3], 0.445; in test [5], -0.0528; in test [6], -0.628; in test [7], -0.796. Besides, the composite z-score in [8] is -0.354; in test [9], -0.276; in test [10], 0.845; in test [11], -0.553; in [13] it was -0.934; in test [14] it was -0.188. Also, the composite z-score was -0.66 in test [15]; -0.107 in test [16]; -0.0849 in [17]; 0.0471 in [18]; 0.332 in [19]; -0.626 in [20]. In addition, the z-score is 2.66 (inactive) in test [4] and -2.5 in test [12].

In the case of `[N-]=[N+]=NCc1ccccc1[C@H]1OC(c2ccc(OCCCO)cc2)=N[C@@]1(Cc1ccccc1)C(=O)NCCN1CCOCC1`, the composite z-score in test [1] is 1.23; in [2], -0.378; in test [3], 0.75; in [5], 1.43; in test [6], 1.21; in [7], 0.446. Further, the composite z-score was 1.07 in test [8]; 0.0815 in test [9]; 0.768 in test [10]; -0.442 in [11]; 0.293 in test [13]; 0.572 in [14]. The composite z-score was -0.138 in [15]; 0.0711 in test [16]; 0.0088 in test [17]; 1.97 in test [18]; 1.28 in test [19]; 1.78 in test [20]. The z-score is -1.06 (inactive) in test [4] and -1.62 in test [12].

For the compound `COCC1=C2[C@@H](CCc3ccccc3)OB(O)C[C@@H]2[C@@H]2C(=O)N(C)C(=O)[C@@H]2C1`, the composite z-score was -0.069 in test [1]; -0.333 in test [2]; -0.57 in test [3]; 0.711 in test [5]; -0.0422 in test [6]; 0.3 in test [7]. Further, the composite z-score in test [8] is 0.146; in [9], 0.216; in test [10] it was 0.808; in [11], -0.152; in test [13], 0.211; in test [14], -0.344. Also, the composite z-score was -0.294 in test [15]; -0.0405 in [16]; -0.138 in test [17]; -0.205 in test [18]; 0.226 in test [19]; -0.273 in test [20]. Also, the z-score is 0.348 (inactive) in test [4] and -1.2 in test [12].

Turning to `Cc1ccc(S[C@]2(C(=O)NCC(C)C)CC(=O)N(C3Cc4ccccc4C3)[C@@H]2c2ccc(CO)cc2I)cc1`, the composite z-score in test [1] was 1.35; in test [2], -0.126; in test [3], -0.0156; in test [5], -0.767; in test [6], -0.61; in test [7], -0.821. Besides, the composite z-score in [8] is 0.594; in [9], -1.02; in test [10] it was 0.847; in test [11], -0.117; in test [13], -1.2; in test [14], -0.257. Besides, the composite z-score in [15] was 0.27; in [16], -0.125; in test [17], -0.368; in test [18], 0.0862; in test [19], 0.273; in test [20], -0.324. Further, the z-score was -0.968 (inactive) in [4] and -1.33 in test [12].

Turning to `COCCOC(=O)N1C(=O)[C@@]2(c3ccccc31)[C@H](c1ccccc1OCCO)N1[C@H](c3ccccc3)[C@H](c3ccccc3)OC(=O)[C@H]1[C@@H]2C(=O)N1CCCCCCC1`, the composite z-score was determined as 1.91 in test [1]; 3.18 in test [2]; 1.76 in [3]; 1.37 in [5]; 1.37 in test [6]; 1.91 in test [7]. Also, the composite z-score is 1.68 in test [8]; 2.31 in test [9]; 2.02 in test [10]; 1.53 in test [11]; 1.73 in [13]; 2.8 in test [14]. Further, the composite z-score in test [15] amounted to 1.47; in test [16], 1.5; in [17], 3.37; in test [18], 3.61; in test [19] it was 5.43; in test [20], 3.1. The z-score in test [4] is -1.46 (inactive); in test [12], -3.17.

As for `C=CCC(OC(C)=O)[C@@H]1[C@@H](N(Cc2ccc(-c3ccccc3)cc2)C(=O)c2ccc(C)cc2)c2cc(OCCCO)ccc2N1C(=O)Cc1ccc2ccccc2c1` (stereo not given in full), the composite z-score is -0.334 in test [1]; -0.199 in test [2]; 0.0333 in test [3]; 0.107 in [5]; -0.197 in test [6]; 0.251 in test [7]. Also, the composite z-score in test [8] was -0.274; in [9], 0.258; in [10] it was 0.567; in test [11], -0.579; in test [13] it was -0.0611; in test [14], -0.117. In addition, the composite z-score in [15] is 0.53; in [16] it was -0.0794; in [17] it was -0.349; in test [18], 0.0127; in [19] it was 1.68; in [20], 0.0941. Besides, the z-score is -1.84 (inactive) in test [4] and -0.588 in [12].

With `C=C[C@@H](C)[C@@H](OC(=O)Nc1ccc(SC)cc1)c1ccc(OCCO)cc1`, the composite z-score is 1.4 in [1]; -0.289 in [2]; 0.753 in test [3]; 0.472 in [5]; 0.335 in test [6]; 0.0159 in test [7]. Also, the composite z-score in test [8] is 0.426; in [9], -0.185; in test [10], 0.0303; in test [11], 1.27; in test [13] it was -0.0734; in [14], 1.24. For the same compound, the composite z-score in test [15] was 0.305; in test [16], -0.0512; in test [17] it was -0.0192; in test [18] it was -0.358; in test [19] it was 0.882; in test [20], 0.954. For the same compound, the z-score is -1.01 (inactive) in test [4] and -0.181 in test [12].

For `COCCOC(=O)N1C(=O)[C@@]2(c3ccccc31)[C@H](c1ccc(OCCO)cc1)N1[C@H](c3ccccc3)[C@H](c3ccccc3)OC(=O)[C@H]1[C@@H]2C(=O)N1CCCCCCC1`, the composite z-score in [1] worked out at 2.35; in test [2] it was 3.24; in test [3] it was 1.9; in [5], 1.76; in test [6], 1.46; in test [7], 2.03. The composite z-score in test [8] was determined as 1.76; in test [9] it was 2.62; in [10], 1.89; in [11], 1.52; in test [13], 1.83; in test [14] it was 3.21. Moreover, the composite z-score in test [15] worked out at 1.79; in [16] it was 1.61; in test [17], 3.26; in test [18] it was 3.73; in test [19], 5.85; in test [20], 5.03. Further, the z-score in test [4] was -1.59 (inactive); in test [12], -1.56.
